High-throughput results (PubChem)
Hits are enriched below; roughly 1.8% of the tested compounds scored in any of these assays.
Ba/F3 V617F tox: lowers viability of Ba/F3 cells expressing EpoR and JAK2V617F; ATP luminescence; inhibition, % at 5.6 µM; actives 1.1% (n = 220,000); AID 1446;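 active = inhibition above the campaign mean plus 3 SD over all tested compounds, cut at about 24% in these data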;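 also: cytokine-independent growth of Ba/F3 cells driven by EpoR plus mutant JAK2; 0% = DMSO-treated cells and 100% = JAK inhibitor I control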
BaF3 tox: counter-screen for JAK2V617F inhibitors: parental Ba/F3 viability inhibitors; CellTiter-Glo ATP luminescence; inhibition, % at 5.6 µM; actives 1.1% (n = 220,000); AID 1486;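 active = inhibition above a per-campaign cutoff, the mean inhibition of all tested compounds plus 3 SD, cut at about 27% in these data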;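 also: 0% = DMSO wells and 100% = JAK Inhibitor I control wells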
KLF5 inhibitor: kruppel-like factor 5 inhibition; DLD-1 KLF5 promoter-luciferase reporter, luminescence; inhibition, % at 5 µM; actives 0.23% (n = 290,000); AID 1700;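 active = inhibition above a per-plate limit of that plate's mean compound inhibition plus 3 SD, cut at about 60% in these data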;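 also: 0% = DMSO wells and 100% = LY294002 at 200 µM; higher means less KLF5 promoter-driven luciferase light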
IEC-6 tox: IEC-6 cytotoxicity, counter-screen for KLF5 inhibitors; AID 1825; inhibition, % at 5 µM; luminescence viability; actives 0.78% (n = 290,000);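 also: 0% = plate median of test compound wells and 100% = cytotoxic reference compound wells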
APP transl inh: APP translation inhibition | SH-SY5Y APP 5'UTR-luciferase reporter, luminescence | actives 0.82% (n = 190,000) | inhibition, % at 2 µM | AID 1285;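 active = inhibition above a set limit, derived from the sample mean plus 3 SD, cut at about 45% in these data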
IEC-6 cytotox cf: IEC-6 cytotoxicity, confirmation assay. inhibition, % at 5 µM. actives 63% (n = 1,900). AID 1907. IEC-6 rat intestinal epithelial viability, luminescence. shares compounds with IEC-6 tox;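 also: 0% = vehicle and 100% = reference cytotoxic drug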
* marks the source's active call; other numbers are inactive results; nt = no result given. Rule as the data show it, unless noted: active = inhibition above about 22%; inactive = the rest.

SMILES | Ba/F3 V617F tox | BaF3 tox | KLF5 inhibitor | IEC-6 tox | APP transl inh | IEC-6 cytotox cf
O=C(Nc1ccccc1N1CCN(C(=O)c2ccccc2)CC1)c1ccc([N+](=O)[O-])o1 | nt | nt | 4 | 28* | nt | 12
Cc1ccc2c(c1)N(C(=O)CCC(=O)NCc1cccc(F)c1)CCO2 | nt | nt | -6 | -9 | nt | nt
CCc1ccccc1N(CC(=O)NC(C)c1ccccc1)S(C)(=O)=O (stereo not drawn) | nt | nt | -4 | 4 | nt | nt
CCN(CC)CCOc1ccc2c(c1)C(=NO)c1cc(OCCN(CC)CC)ccc1-2 | 18 | 19 | 4 | 37* | 33 | 21
COc1cc([N+](=O)[O-])cc(/C=N/NC(=O)C(C)Nc2ccccc2C)c1O (stereo not drawn) | 1 | 3 | -12 | -2 | 11 | nt
O=C(NCCCn1ccnc1)Nc1ccc2c(c1)OCO2 | nt | nt | -30 | 3 | nt | nt
O=C(COC(=O)C12CC3CC(CC(Br)(C3)C1)C2)N1CCOCC1 | -1 | 4 | -27 | -2 | -19 | nt
COc1ccc(-c2csc3[nH]c(=S)n(-c4ccccc4)c(=O)c23)cc1OC | 1 | 4 | 9 | -3 | 10 | nt
CC(=O)c1c(C)cc(C)c(CSc2nc(C)cc(=O)[nH]2)c1C | 7 | 3 | -19 | 30* | -38 | 20
COc1ccccc1C(=O)Nc1nc2ccccc2s1 | nt | nt | 22 | 29* | nt | 28*
Cc1cc(-c2ccc(S(=O)(=O)N(C)c3ccc(C)c(C)c3)s2)on1 | nt | nt | 32 | 53* | nt | 42*
CN(C)c1ccc(/C=C(\C#N)C(=O)c2ccccc2)cc1 | 0 | 1 | 1 | 6 | nt | nt
CCOC(=O)C1=C(C)N=c2s/c(=C\c3ccc(O)c([N+](=O)[O-])c3)c(=O)n2C1c1ccccc1OC (stereo not drawn) | nt | nt | -3 | -12 | nt | nt
CC(C)(C)c1ccc(CCC2OCC(C[N+]3(C)CCOCC3)O2)cc1 (stereo not drawn) | -1 | 1 | -1 | 8 | nt | nt
Cc1cccc(CSC(=N)N)c1 | -4 | -1 | -13 | -1 | -2 | nt
COc1ccc(NC(=O)Cn2ncc(Cl)c(Cl)c2=O)cc1S(=O)(=O)N1CCOCC1 | -4 | -6 | 12 | 41* | -4 | 7
O=C(c1ccco1)c1coc2c1cc(O)c1ccccc12 | -1 | -1 | -1 | 25* | -60 | 6
COc1ccc(C2CC(c3cccs3)=NN2C(=O)CSc2nc3c(cnn3-c3ccccc3)c(=O)[nH]2)cc1 (stereo not drawn) | -4 | 8 | -7 | 0 | 22 | nt
COc1cccc(CN(C)Cc2cc(=O)oc3c(C)c(C)ccc23)c1 | nt | nt | -42 | 61* | nt | 39*
O=c1c(Cc2ccc(F)cc2)c(O)ccn1CCCn1ccnc1 | 2 | 9 | -29 | 1 | -7 | nt
O=C(Nc1sc2c(c1C(=O)c1ccccc1)CCCC2)c1cccnc1 | -1 | 5 | -19 | -5 | 2 | nt
CCn1ncc(C2=NOC(C(=O)NCc3ccc(Cl)cc3)C2)c1C (stereo not drawn) | 21 | 11 | 54 | 83* | 49* | 51*
CCC(c1nnnn1C1CCCC1)N1CCN(c2cccc(OC)c2)CC1 (stereo not drawn) | -1 | 2 | 8 | -4 | -23 | nt
COc1ccc(-n2nnnc2S(=O)(=O)Cc2ccc(C(=O)O)cc2)cc1 | 3 | 2 | 16 | -1 | 16 | nt
CCCCNC(=O)COC(=O)CNC(=O)c1cc(Cl)cc([N+](=O)[O-])c1 | -3 | 5 | -12 | -2 | 15 | nt
SMILES | Ba/F3 V617F tox | BaF3 tox | KLF5 inhibitor | IEC-6 tox | APP transl inh | IEC-6 cytotox cf
COc1ccc(/C=C/CN2CCN(CCc3ccccc3)C(CCO)C2)cc1 (stereo not drawn) | -1 | 6 | -1 | -3 | 10 | nt
CC(=O)NCCN1C(=O)S/C(=C\c2cccs2)C1=O | 1 | 7 | -35 | -3 | 3 | nt
COc1ccc(C)cc1NC(=O)CNC(c1ccccc1)c1ccc(C)cc1 (stereo not drawn) | nt | nt | 52 | 69* | nt | 51*
CS(=O)(=O)N1CCN(c2ccc(NC(=O)c3ccc([N+](=O)[O-])o3)cc2)CC1 | 6 | -7 | -21 | 25* | 66* | 56*
Cc1ccc2ccc3ccc(C)nc3c2n1 | nt | nt | 51 | 91* | nt | 37*
NC(=O)c1ccc(NC(=O)COc2cccc3ccccc23)cc1 | nt | nt | 0 | 0 | nt | nt
CC(C)c1ccc(Nc2ncccc2C(=O)O)cc1 | 7 | 11 | -186 | 58* | -140 | 26*
Cc1cc2c(cc1S(=O)(=O)NCc1ccccc1)OCC(=O)N2 | nt | nt | -18 | 0 | nt | nt
COc1ccccc1Nc1c2ccccc2nc2ccccc12 | nt | nt | -1 | 28* | nt | 13
CC1=[N+](C)c2c(ccc3cccnc23)C1(C)C | 72* | 63* | -46 | 26* | 20 | 33*
Cn1c(=O)c2cc(S(=O)(=O)Nc3ccc4c(c3)OCO4)ccc2n(C)c1=O | 6 | 16 | 0 | 22* | 19 | 21
Cc1ccc(-n2c(-c3ccco3)n[nH]c2=S)cc1 | -4 | 6 | -18 | -1 | 4 | nt
CCOCCCNC(=O)c1cc(-c2cccnc2)nc2ccc(S(=O)(=O)N3CCC(C)CC3)cc12 | nt | nt | -49 | 24* | nt | 1
COc1cc2c3c(c1)C(C)=CC(C)(C)N3C(=O)C2=O | -7 | -1 | -3 | 87* | 30 | 44*
COc1ccc(Nc2c3ccccc3nc3ccccc23)cc1 | nt | nt | -5 | 74* | nt | 31*
COc1cc(C2=NOC(C(=O)NCc3ccco3)C2)cc(OC)c1OC (stereo not drawn) | 43* | 51* | 27 | 26* | 6 | 44*
COc1cccc(-c2nc(NCc3ccccc3)c3ccccc3n2)c1O | nt | nt | -8 | 6 | nt | nt
O=C(c1ccccc1)c1c2c(cc3sc4ccccc4[n+]13)-c1cccc3cccc-2c13 | 86* | 68* | -9 | 39* | -36 | 18
Cc1ccc2sc(N(CCCN(C)C)C(=O)c3ccc(Br)s3)nc2c1C | -5 | 1 | -12 | 2 | 3 | nt
O=c1[nH]cnc2c1ncn2[C@@H]1O[C@H](CO)[C@@H](O)[C@H]1O | -3 | 0 | -4 | -4 | 11 | nt
CCCC(=O)N1CCN(c2ccc(NC(=O)c3ccc([N+](=O)[O-])o3)cc2)CC1 | 90* | 45* | -5 | 90* | 70* | 45*
CC1=NN(c2ccccc2)C(=O)/C1=C\c1cc(C)n(-c2cccnc2)c1C | 3 | -3 | -4 | -2 | nt | nt
COc1ccc(/C=N/NC(=O)c2[nH]c3ccc(Cl)cc3c2-c2ccccc2)c(C(=O)O)c1OC | nt | nt | -9 | 88* | nt | 12
